In general, AC50 refers to the midpoint of the concentration-response curve, whichever way the signal moves.

Structures are written as SMILES. Results filed as inconclusive are left out. The source made the active and inactive calls. How the source made its calls, unless noted: active means hit-call score of the fitted dose curve at least 0.9, where 1 is the maximum; inactive means score below 0.9.

The text below walks through data of PubChem BioAssay (EPA / NIEHS).

The nature of test [1]: ATG_CRE_CIS: Attagene CIS-FACTORIAL HepG2 Assay for human cAMP Responsive Element (CRE) binding protein 3 (AID 2282926). The settings on record: HepG2 CRE cis-reporter, Attagene multiplexed mRNA; actives raise or lower the signal. Put shortly:
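HepG2 cells transiently transfected with a multiplexed reporter library (CRE-driven unit among them) were dosed for 24 h. Reporter mRNA was quantified by RT-PCR, fluorescent labelling, HpaI digestion and capillary electrophoresis, with bidirectional fitting against DMSO baseline.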

For test [2], the target named is Aryl hydrocarbon receptor (Homo sapiens) (UniProt P35869). Briefly: ATG_Ahr_CIS: Attagene CIS-FACTORIAL HepG2 Assay for human Aryl Hydrocarbon Receptor (Ahr) (AID 2282930). The settings on record: HepG2 AhR cis-factorial reporter transcription; actives raise or lower the signal. Put shortly:
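HepG2 cells transiently transfected with cis-element-driven multiplexed reporter transcription units; endogenous transcription factor activity measured as reporter mRNA 24 h after dosing. RT-PCR, 6-FAM labelling, HpaI digestion, capillary electrophoresis; bidirectional fitting versus DMSO baseline.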

A short description of test [3]: ATG_AP_1_CIS: Attagene CIS-FACTORIAL HepG2 Assay for human Activator Protein 1 (AP-1) (AID 2282931). The settings on record: HepG2 Attagene cis-factorial AP-1 reporter mRNA; actives raise or lower the signal. In short, it runs like this: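 HepG2, transient cis-reporter transfection; 24 h; readout RT-PCR/CE fluorescence; DMSO baseline, gain and loss fitted.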
Test [4] can be described thus: ATG_BRE_CIS: Attagene CIS-FACTORIAL HepG2 Assay for human Bone Morphogenetic Protein (BMP) Response Element (BRE) (AID 2282933). The following applies: HepG2 BMP response element reporter, Attagene transcription factor profiling; actives raise or lower the signal. Put shortly: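 Multiplexed cis-reporter assay, HepG2, 24 h exposure. mRNA from reporter units quantified via RT-PCR/CE; DMSO baseline; bidirectional curve fit.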

Test [5] concerns the target Hepatocyte nuclear factor 3-beta (Homo sapiens) (UniProt Q9Y261). The test can be described thus: ATG_FoxA2_CIS: Attagene CIS-FACTORIAL HepG2 Assay for human Forkhead box A2 (FOXA2) (AID 2282942). The settings on record: HepG2 cis-reporter transcription factor activity, 24 h; actives raise or lower the signal. Put shortly: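 24 h dosing of HepG2 bearing cis-reporter constructs; mRNA readout by RT-PCR/CE fluorescence; bidirectional fit, DMSO baseline.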

Test [6] is described as follows: ATG_FoxO_CIS: Attagene CIS-FACTORIAL HepG2 Assay for human Forkhead box O (FoxO) (AID 2282943). The settings on record: HepG2 Attagene cis-reporter, FoxO element, mRNA; actives raise or lower the signal. Put shortly:
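HepG2 cells transiently transfected with cis-promoter-driven multiple reporter transcription units; 24 h after chemical dosing, reporter mRNA quantified by RT-PCR, fluorescent primer extension, HpaI digestion and capillary electrophoresis. Bidirectional fitting versus DMSO baseline.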

The nature of test [7]: ATG_GATA_CIS: Attagene CIS-FACTORIAL HepG2 Assay for human GATA Binding Protein (AID 2282944). The settings on record: HepG2 GATA cis-element reporter, Attagene multiplex mRNA; actives raise or lower the signal. In short, it runs like this: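 After transfecting HepG2 cells with multiple cis-regulated reporter units, chemicals are dosed for 24 h; isolated RNA undergoes RT-PCR and fluorescent labeling before capillary electrophoresis, with activity expressed against DMSO.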

Test [8] deals with Hepatocyte nuclear factor 6 (Homo sapiens) (UniProt Q9UBC0). The test can be described thus: ATG_HNF6_CIS: Attagene CIS-FACTORIAL HepG2 Assay for human Hepatocyte Nuclear Factor 6 (HNF6) (AID 2282952). The settings on record: HepG2 Attagene cis-factorial HNF6 reporter transcription; actives raise or lower the signal. In short, it runs like this:
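HepG2 cells transiently transfected with cis-element-driven multiple reporter transcription units, dosed 24 h; reporter mRNA quantified by RT-PCR, FAM primer extension, HpaI digestion and capillary electrophoresis; bidirectional fit versus DMSO baseline.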

Test [9] addresses Heat shock factor protein 1 (Homo sapiens) (UniProt Q00613). The test can be described thus: ATG_HSE_CIS: Attagene CIS-FACTORIAL HepG2 Assay for human Heat Shock Transcription Factor 1 (HSE) (AID 2282953). The settings on record: HepG2 HSE cis-reporter, Attagene RNA transcription; actives raise or lower the signal. In short, it runs like this: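 Endogenous transcription factor activity captured via cis-promoter reporter units transfected into HepG2; treatment lasted 24 h. Fluorescence intensity of reporter fragments analysed with bidirectional curve fitting, DMSO baseline.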

Test [10] can be described thus: ATG_NF_kB_CIS: Attagene CIS-FACTORIAL HepG2 Assay for human Nuclear Factor Kappa B (NF-kB) (AID 2282991). The settings on record: HepG2 Attagene cis-factorial NF-kB reporter mRNA; actives raise or lower the signal. Put shortly: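 Fluorescence of labelled RT-PCR products separated by capillary electrophoresis gives reporter mRNA levels from transfected HepG2 cells exposed 24 h; values are fitted in both directions relative to DMSO.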

Test [11] is described as follows: ATG_NRF2_ARE_CIS: Attagene CIS-FACTORIAL HepG2 Assay for human Nuclear Factor Erythroid 2 Related Factor 2 (NFR2) response to Antioxidant Response Elements (ARE) (AID 2282992). The following applies: HepG2 Attagene ARE/NRF2 reporter, transcription factor activity; actives raise or lower the signal. In short, it runs like this: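 HepG2 cells transiently transfected with multiplexed cis-regulated reporter transcription units measure endogenous transcription factor activity. Reporter mRNA at 24 h is quantified by RT-PCR, fluorescent labelling and capillary electrophoresis, with bidirectional fitting relative to DMSO.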

Test [12] has as its target Cellular tumor antigen p53 (Homo sapiens) (UniProt P04637). The test can be described thus: ATG_p53_CIS: Attagene CIS-FACTORIAL HepG2 Assay for human p53 Transcription Factor (AID 2282994). The settings on record: HepG2 p53 cis-element reporter, Attagene mRNA; actives raise or lower the signal. In short, it runs like this:
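HepG2 cells transiently transfected with multiplexed cis-regulated reporter transcription units read endogenous TF activity. After 24 h compound exposure, reporter mRNA was quantified by RT-PCR, fluorescent labelling, HpaI digestion and capillary electrophoresis; bidirectional fits versus DMSO baseline.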

Test [13] in a line: ATG_XTT_Cytotoxicity: Cytotoxicity Assessment in the Attagene TRANS-FACTORIAL HepG2 Assay (AID 2283584; active means hit-call score of the fitted dose curve at least 0.9, where 1 is the maximum). In short, it runs like this: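 HepG2 human liver cells, transiently transfected with multiple GAL4-UAS reporter units, were dosed and read at 24 h by XTT as cell number. Loss of signal was fitted relative to DMSO negative control baseline.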
The nature of test [14]: ATG_Ets_CIS: Attagene CIS-FACTORIAL HepG2 Assay for human Erythroblast Transformation Specific (ETS) (AID 2282941). The settings on record: HepG2 ETS cis-reporter transcription, actives raise or lower the signal. Put shortly: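 HepG2 cells transiently transfected with cis-promoter reporter transcription units were dosed for 24 h; reporter mRNA was measured by RT-PCR, 6-FAM primer extension, HpaI digestion and capillary electrophoresis, with bidirectional fitting against DMSO baseline.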

For test [15], the target named is Hypoxia-inducible factor 1-alpha (Homo sapiens) (UniProt Q16665). Briefly: ATG_HIF1a_CIS: Attagene CIS-FACTORIAL HepG2 Assay for human Hypoxia Inducible Factor 1 (HIF1A) (AID 2282951). The settings on record: HepG2 Attagene cis-factorial HIF1a reporter transcription; actives raise or lower the signal. Put shortly:
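After 24 h chemical exposure of reporter-transfected HepG2 cells, reporter cDNA was PCR-amplified, labelled by 6-FAM primer extension (2 min 95 C, 20 s 68 C, 10 min 72 C), HpaI-cut (2 h, 37 C) and analysed by CE.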

The target in test [16] is Paired box protein Pax-6 (Homo sapiens) (UniProt P26367). Briefly: ATG_Pax6_CIS: Attagene CIS-FACTORIAL HepG2 Assay for human Paired Box 6 (PAX6) (AID 2282956). The following applies: HepG2 CIS-FACTORIAL PAX6 reporter transcription, RNA readout; actives raise or lower the signal. In short, it runs like this:
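HepG2 cells transiently transfected with multiplexed cis-promoter reporter units (endogenous TF activity) were dosed for 24 h. Reporter mRNA was quantified by RT-PCR, 6-FAM labeling, HpaI digestion and capillary electrophoresis; bidirectional fitting versus DMSO baseline.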

Test [17] in a line: ATG_SREBP_CIS: Attagene CIS-FACTORIAL HepG2 Assay for human Sterol Regulatory Element Binding (SREBP) (AID 2282962). The settings on record: HepG2 Attagene cis-factorial SREBP reporter, mRNA; actives raise or lower the signal. Put shortly: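 HepG2 cells transiently transfected with multiplexed cis-element reporter units report endogenous transcription factor activity. After 24 h of chemical exposure, reporter mRNA was quantified by RT-PCR, 6-FAM labelling, HpaI digestion and capillary electrophoresis; bidirectional fits used DMSO as baseline.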

Test [18] can be described thus: ATG_MRE_CIS: Attagene CIS-FACTORIAL HepG2 Assay for human Metal Responsive Element (MRE) (AID 2282954). The following applies: HepG2 MRE cis-reporter transcription, Attagene multiplex; actives raise or lower the signal. In short, it runs like this: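 HepG2 cells transiently transfected with multiple cis-element reporter units measure endogenous MTF1-driven transcription. After 24 h compound exposure, reporter mRNA is quantified by RT-PCR with 6-FAM labelling, HpaI digestion and capillary electrophoresis; bidirectional fits versus DMSO.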

The nature of test [19]: ATG_VDRE_CIS: Attagene CIS-FACTORIAL HepG2 Assay for human Vitamin D Receptor Element (VDRE) (AID 2282968). The settings on record: HepG2 VDRE cis-reporter transcription, actives raise or lower the signal. In short, it runs like this: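 HepG2 cells transiently transfected with cis-element reporter units, dosed 24 h; reporter mRNA measured by RT-PCR, 6-FAM labeling, HpaI digestion and capillary electrophoresis. Activity fitted bidirectionally against DMSO baseline.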

Hepatocyte nuclear factor 6 (Homo sapiens), sequence (Q9UBC0 whole entry, looked up): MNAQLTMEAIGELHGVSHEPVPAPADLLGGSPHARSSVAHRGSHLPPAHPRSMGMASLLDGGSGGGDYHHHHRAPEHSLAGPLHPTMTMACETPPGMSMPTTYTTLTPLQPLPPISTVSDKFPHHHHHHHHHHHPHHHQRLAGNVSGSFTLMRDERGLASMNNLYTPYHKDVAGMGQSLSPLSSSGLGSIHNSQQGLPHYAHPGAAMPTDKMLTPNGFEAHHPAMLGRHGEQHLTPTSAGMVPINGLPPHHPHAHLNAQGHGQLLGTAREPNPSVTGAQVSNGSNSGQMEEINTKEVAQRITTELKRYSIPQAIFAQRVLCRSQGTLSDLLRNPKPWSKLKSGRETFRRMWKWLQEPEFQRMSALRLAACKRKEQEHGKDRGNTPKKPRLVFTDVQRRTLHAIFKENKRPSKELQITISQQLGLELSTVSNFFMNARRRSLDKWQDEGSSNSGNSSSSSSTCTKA
Hepatocyte nuclear factor 3-beta (Homo sapiens), sequence (Q9Y261 whole entry, looked up): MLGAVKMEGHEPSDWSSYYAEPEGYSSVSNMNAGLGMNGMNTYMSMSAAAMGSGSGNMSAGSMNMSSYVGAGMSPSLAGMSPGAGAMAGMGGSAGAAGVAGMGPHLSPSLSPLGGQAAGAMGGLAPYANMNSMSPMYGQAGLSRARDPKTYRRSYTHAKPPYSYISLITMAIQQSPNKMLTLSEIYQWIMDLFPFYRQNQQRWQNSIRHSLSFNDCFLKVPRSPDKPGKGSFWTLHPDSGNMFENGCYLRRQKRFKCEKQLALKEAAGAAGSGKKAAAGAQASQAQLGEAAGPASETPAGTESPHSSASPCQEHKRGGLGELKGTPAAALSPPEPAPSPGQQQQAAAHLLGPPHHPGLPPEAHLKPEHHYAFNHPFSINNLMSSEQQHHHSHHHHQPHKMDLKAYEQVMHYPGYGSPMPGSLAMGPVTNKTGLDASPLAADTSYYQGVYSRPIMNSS
Aryl hydrocarbon receptor (Homo sapiens), sequence (P35869 whole entry, looked up): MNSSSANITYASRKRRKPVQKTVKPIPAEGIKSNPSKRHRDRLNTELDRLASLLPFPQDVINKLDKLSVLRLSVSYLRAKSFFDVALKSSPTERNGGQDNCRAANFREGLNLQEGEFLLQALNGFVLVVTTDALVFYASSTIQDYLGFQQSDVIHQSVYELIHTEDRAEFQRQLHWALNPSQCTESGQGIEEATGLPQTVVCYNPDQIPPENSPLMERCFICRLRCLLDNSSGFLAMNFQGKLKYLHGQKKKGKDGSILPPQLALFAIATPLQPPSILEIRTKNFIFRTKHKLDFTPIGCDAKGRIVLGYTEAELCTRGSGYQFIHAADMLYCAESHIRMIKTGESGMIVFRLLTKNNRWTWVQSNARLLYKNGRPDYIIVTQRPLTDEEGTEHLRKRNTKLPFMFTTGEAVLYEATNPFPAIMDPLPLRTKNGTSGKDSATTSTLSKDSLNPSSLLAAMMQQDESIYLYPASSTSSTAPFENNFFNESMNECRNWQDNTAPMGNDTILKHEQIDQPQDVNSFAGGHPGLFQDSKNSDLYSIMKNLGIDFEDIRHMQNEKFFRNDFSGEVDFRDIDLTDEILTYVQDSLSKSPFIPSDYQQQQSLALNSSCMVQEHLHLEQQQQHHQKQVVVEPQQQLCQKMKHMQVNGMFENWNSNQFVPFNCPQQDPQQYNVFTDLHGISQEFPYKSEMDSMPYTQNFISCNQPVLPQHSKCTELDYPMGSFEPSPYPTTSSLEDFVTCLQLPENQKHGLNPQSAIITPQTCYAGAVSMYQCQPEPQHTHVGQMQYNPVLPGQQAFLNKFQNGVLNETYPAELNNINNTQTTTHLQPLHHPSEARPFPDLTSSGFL
Hypoxia-inducible factor 1-alpha (Homo sapiens), sequence (Q16665 whole entry, looked up): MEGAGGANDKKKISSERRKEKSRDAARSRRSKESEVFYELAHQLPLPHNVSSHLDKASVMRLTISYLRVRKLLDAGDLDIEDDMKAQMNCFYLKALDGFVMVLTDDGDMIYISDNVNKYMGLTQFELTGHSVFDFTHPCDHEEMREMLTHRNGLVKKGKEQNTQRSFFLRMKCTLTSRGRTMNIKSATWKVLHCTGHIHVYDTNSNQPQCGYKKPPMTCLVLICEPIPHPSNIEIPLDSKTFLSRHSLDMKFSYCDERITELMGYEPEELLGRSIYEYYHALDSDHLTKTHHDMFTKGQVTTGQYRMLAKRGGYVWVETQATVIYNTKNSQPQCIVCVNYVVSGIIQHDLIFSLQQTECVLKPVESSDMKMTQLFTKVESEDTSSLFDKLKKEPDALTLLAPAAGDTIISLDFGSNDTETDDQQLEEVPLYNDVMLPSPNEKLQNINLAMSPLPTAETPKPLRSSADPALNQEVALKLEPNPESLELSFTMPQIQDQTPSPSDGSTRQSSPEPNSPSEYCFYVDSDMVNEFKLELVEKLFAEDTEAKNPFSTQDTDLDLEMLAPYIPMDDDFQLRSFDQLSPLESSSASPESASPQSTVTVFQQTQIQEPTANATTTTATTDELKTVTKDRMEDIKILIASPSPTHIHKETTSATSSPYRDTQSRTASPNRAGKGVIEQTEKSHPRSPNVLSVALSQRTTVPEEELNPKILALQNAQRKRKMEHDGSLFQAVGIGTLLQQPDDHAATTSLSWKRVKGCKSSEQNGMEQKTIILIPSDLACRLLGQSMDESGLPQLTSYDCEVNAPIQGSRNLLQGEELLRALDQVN
Cellular tumor antigen p53 (Homo sapiens), sequence (P04637 whole entry, looked up): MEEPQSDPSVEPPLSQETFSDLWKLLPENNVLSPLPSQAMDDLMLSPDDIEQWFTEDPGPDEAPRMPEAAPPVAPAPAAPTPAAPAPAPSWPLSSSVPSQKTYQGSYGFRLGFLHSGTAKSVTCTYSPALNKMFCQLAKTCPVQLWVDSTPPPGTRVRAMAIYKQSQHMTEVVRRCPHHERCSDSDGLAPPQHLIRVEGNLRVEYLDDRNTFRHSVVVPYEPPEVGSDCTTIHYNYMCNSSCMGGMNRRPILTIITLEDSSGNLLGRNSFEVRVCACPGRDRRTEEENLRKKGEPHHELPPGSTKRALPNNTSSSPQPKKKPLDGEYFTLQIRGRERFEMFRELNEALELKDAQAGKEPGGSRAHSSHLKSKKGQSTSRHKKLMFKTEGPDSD
Heat shock factor protein 1 (Homo sapiens), sequence (Q00613 whole entry, looked up, the tested form may be a part): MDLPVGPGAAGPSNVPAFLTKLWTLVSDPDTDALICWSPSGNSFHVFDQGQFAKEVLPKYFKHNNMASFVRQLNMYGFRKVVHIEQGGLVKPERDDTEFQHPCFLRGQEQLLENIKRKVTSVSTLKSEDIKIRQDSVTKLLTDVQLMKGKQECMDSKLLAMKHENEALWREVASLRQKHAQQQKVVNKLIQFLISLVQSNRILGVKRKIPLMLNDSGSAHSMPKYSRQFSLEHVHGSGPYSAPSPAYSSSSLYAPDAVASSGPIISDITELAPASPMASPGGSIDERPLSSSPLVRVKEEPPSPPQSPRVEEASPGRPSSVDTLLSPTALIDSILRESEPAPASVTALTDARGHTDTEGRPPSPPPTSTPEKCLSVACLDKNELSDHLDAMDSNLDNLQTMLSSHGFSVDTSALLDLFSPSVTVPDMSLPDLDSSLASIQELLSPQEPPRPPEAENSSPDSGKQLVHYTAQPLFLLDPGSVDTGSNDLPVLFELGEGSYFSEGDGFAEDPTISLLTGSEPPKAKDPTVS
Paired box protein Pax-6 (Homo sapiens), sequence (P26367 whole entry, looked up): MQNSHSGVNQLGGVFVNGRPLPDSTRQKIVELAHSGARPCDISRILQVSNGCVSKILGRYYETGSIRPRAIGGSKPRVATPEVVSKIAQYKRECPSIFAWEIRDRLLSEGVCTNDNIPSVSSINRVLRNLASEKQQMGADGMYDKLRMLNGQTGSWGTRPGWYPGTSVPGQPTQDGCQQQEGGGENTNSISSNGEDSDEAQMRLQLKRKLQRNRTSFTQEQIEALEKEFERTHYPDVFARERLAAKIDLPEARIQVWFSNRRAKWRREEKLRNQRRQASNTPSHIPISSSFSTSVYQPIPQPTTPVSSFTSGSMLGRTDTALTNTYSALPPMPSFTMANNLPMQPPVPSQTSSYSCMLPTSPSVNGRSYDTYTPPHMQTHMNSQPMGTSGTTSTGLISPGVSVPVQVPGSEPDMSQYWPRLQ

Consider `O=C1C=CC(=O)C=C1`, for which the outcome in [1], in [4], in [5], in [6], in [7] and in test [8] was inactive. Further, the result in test [9], in [10], in [12] and in [13] was inactive. Further, the AC50 in test [2] is 2.15 µM (active); in test [3], 61.2 µM (active); in test [11], 57.4 µM (active).
Turning to `CC(Cc1ccc(C(C)(C)C)cc1)CN1C[C@@H](C)O[C@@H](C)C1` (stereo not given in full), the call in [1], in [14], in test [6], in test [7], in [15] and in test [8] was inactive. Also, the compound was called inactive in [9], in test [16], in test [17], in test [12] and in [13]. Besides, the concentration at half-maximal activity (AC50) in [2] was 33.4 µM (active); in test [3], 40.6 µM (active); in [4], 50.3 µM (active); in [10], 21 µM (active); in [11], 35.9 µM (active).
With `CC1OC(C)OC(C)O1` (stereo not given), the call in [1], in test [2], in [14], in test [5], in [7] and in [15] was inactive. Moreover, the compound was called inactive in test [8], in [9], in [18], in test [17], in [10] and in test [11]. Besides, the result in test [12] and in [13] was inactive.
Consider `C=CCN(CC=C)C(=O)C(Cl)Cl`, for which the compound was called inactive in [1], in test [2], in [3], in test [4], in [14] and in test [5]. The call in [6], in test [15], in test [8], in test [9], in test [18] and in [16] was inactive. The compound was classed as inactive in test [19], in [10], in [12] and in test [13]. For the same compound, in test [11], the AC50 is 50.9 µM (active).
